# High-throughput results: PubChem BioAssay, National Center for Advancing Translational Sciences (NCATS)
# Giardia FBPA inh – blocks Giardia fructose-bisphosphate aldolase activity. A8B2U2. purified Giardia FBPA. Potency, µM (highest dose often 59.6 µM), without a hit: at the highest dose activity, negative = inhibition, hits mostly inhibitors. 0.71% of 290,000 active; note: potency is the fitted concentration of half-maximal effect; nearly all actives have a fitted effect of over 55% in size
# Target sequence (A8B2U2 whole entry, looked up): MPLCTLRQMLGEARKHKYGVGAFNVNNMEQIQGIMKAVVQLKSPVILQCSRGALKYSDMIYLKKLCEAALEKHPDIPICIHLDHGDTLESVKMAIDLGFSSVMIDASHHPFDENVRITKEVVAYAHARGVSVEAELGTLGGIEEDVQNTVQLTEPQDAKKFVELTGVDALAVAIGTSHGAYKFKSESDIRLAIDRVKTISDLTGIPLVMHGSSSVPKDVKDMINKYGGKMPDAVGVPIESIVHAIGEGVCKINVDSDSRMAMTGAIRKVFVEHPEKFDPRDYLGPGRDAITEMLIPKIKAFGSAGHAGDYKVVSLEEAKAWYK
#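 Giardia FBPA (40 nM reagent) was preincubated 10 min at RT with compound (up to 57.5 uM final), then substrate plus GAPDH/TPI/NAD/arsenate coupling system with diaphorase/resazurin was added; resorufin fluorescence (525/598 nm) was read after 20 min.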
# Vaccinia mCherry – inhibitors of vaccinia virus infection (mCherry reporter signal) | 0.63% of 310,000 active | AID 720579 | Potency, µM (series often up to 36.5 µM), for inactives: at the top dose activity change, negative = inhibition, hits mostly inhibitors | Vaccinia virus mCherry reporter infection, fluorescence; calls by dose curve; tested in A549 cells; note: potency is the fitted concentration of half-maximal effect; nearly all actives have a fitted effect of over 35% in size
# Vaccinia Venus – vaccinia inhibition (Venus reporter) | Vaccinia virus Venus reporter expression, fluorescence | Potency, µM (highest dose often 36.5 µM), inactives show at the top dose activity change, negative = inhibition, usual class: inhibitors | 0.46% of 330,000 active | AID 720580; calls by dose curve; tested in A549 cells; note: potency is the fitted concentration of half-maximal effect; nearly all actives have a fitted effect of over 30% in size
# HCV inh – blocks hepatitis C virus; Huh7.5.1 HCVcc-Cre infection, luciferase reporter, 44 h; Potency, µM (top dose mostly 41.8 µM), for the others: at the top dose activity change, negative = inhibition, most hits filed as inhibitors; 3.4% of 340,000 active; AID 651820; note: potency is the fitted concentration of half-maximal effect
#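 After 44 h co-culture of compound, cells and HCVcc-Cre (~0.5 moi), substrate is added for 15 min at room temperature and luciferase measured over 15 sec. Cells were seeded at 1,000/well and pre-cultured 4 h.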
# FMDV inh – blocks foot and mouth disease virus. FMDV antiviral cell-based qHTS. Potency, µM (doses to about 57.9 µM), inactives show top-dose activity change, negative = inhibition, hits mostly inhibitors. 1.2% of 410,000 active. AID 1159524; calls by dose curve; tested in HEK293T cells; note: read-out not given here; potency is the fitted concentration of half-maximal effect; nearly all actives have a fitted effect of over 45% in size
# HCMV inh – inhibitors of human cytomegalovirus; HFF cells, HCMV-luciferase reporter, 72 h; hits give low values; activity change, negative = inhibition, % at 57.5 µM; 4.5% of 410,000 active; AID 1259415; in the data active = activity change below about -60%; inconclusive = no clear call, values can overlap the other calls; inactive = above about -39%
#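 Two-dose cell screen: HFF monolayers treated with compounds and infected with luciferase-expressing HCMV at 1 PFU/cell, 72 h at 37C, then lysed for luciferase measurement.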
# * = called active by the depositor; i = inactive; ? = inconclusive; / = no result shown; ! = not confirmed by another sample; [ ] = remark or other dose. Hits are enriched below; roughly 7.5% of the tested compounds scored in any of these assays. Unless noted, calls come from the whole dose curve; as a rule, active = well fitted curve in the direction sought with a large enough effect; inconclusive = small, poorly fitted or top-dose-only effect, or another doubt; inactive = no such curve, though single readings can be large; an effect the other way counts as inactive or inconclusive. % is set by controls: 0 for no effect and ±100 for the full control effect.
SMILES,Giardia FBPA inh,Vaccinia mCherry,Vaccinia Venus,HCV inh,FMDV inh,HCMV inh
COC(=O)CCC(=O)OC1(C)C(=O)C2=CN(CCN3CCOCC3)C(c3ccc(OC)cc3)=CC2=C(Br)C1=O (centres undefined),0.561µM*,/,/,/,/,/
CC(=O)Nc1ccc(S(=O)(=O)N2CCC(Oc3ccc(-n4cnnn4)cc3)CC2)cc1,/,?,-26.7%,-5.8%,?,-88.7*!
CC#CCN1c2ccccc2[C@]23C[C@@H](C(=O)OC)N(S(=O)(=O)c4ccc(C)cc4)C2=NC(C(=O)OC)=C(C(=O)OC)[C@H]13,-2.2%[12.9 µM],/,/,/,/,/
CCN(c1ccccc1)S(=O)(=O)c1ccc(Cl)c(NC(=O)CN2CCCCCC2)c1,?,-18.2%,-13.8%,14.1µM*,?,?
O=C(C1CC1)N1CCN(c2ccnc3cc(Cl)ccc23)CC1,5.3%,i,-4.5%,5.9%,-13.5%,?
COc1cc(-c2nnc(CSc3nnc(Nc4ccc(C(C)C)cc4)s3)o2)cc(OC)c1OC,-2.7%,?,?,7.08µM*,12.7%,40.7
CCN(CC)C(=O)c1sc2nc(-c3cccs3)cc(-c3cccs3)c2c1N,0.7%,/,/,-26.2%,-11.8%,-64.0*
N[C@@H]1CC[C@@]23CCCN2C(=O)CCC[C@H]3[C@H]1Cc1ccccc1,/,/,/,/,/,-1.6
NC(=O)C1(NC(=O)[C@@H]2CC3(CC(c4cccc(NC(=O)[C@@H]5CCC(=O)N5)c4)=NO3)CN2C(=O)c2ccccc2)CC1 (some centres undefined),4.2%,i,-7.8%,11.6%,7.0%,-16.9
c1ccc(COc2ccc(OCCN3CCCC3)cc2)cc1,-9.5%,-8.0%,-1.2%,-24.2%,33.3%,-20.9
O=C(CCCCCN1C(=O)C2C3C=CC(C3)C2C1=O)Nc1nccs1 (centres undefined),2.3%,/,/,2.1%,-9.0%,18.8
COc1ccc(CN(CCC(c2ccc3c(c2)OCO3)c2ccccc2OC)C(C)=O)cc1 (centres undefined),/,-21.1%,-21.0%,/,?,-10.0
Cc1cc(C(=O)Nc2cccc(C)c2C)n(-c2ccccc2)n1,-5.3%,-24.8%,-19.6%,5.3%,31.4%,-88.0*
CCc1nnc(NC(=O)CSC(=S)N2CCOCC2)s1,?,/,/,17.7%,-2.5%,-97.9*
O=C(c1nn2c(C(F)(F)F)cc(-c3ccco3)nc2c1Br)N1CCCc2ccccc21,2.0%,?,?,12.6µM*!,0.0%,-17.1
Cc1ccc(C)c(C(=O)N2CCC(C3(c4ccccn4)NC(=O)N(CC4CCCO4)C3=O)CC2)c1 (centres undefined),/,i,-13.5%,/,-6.0%,/
COc1ccc(-c2cc(C(F)(F)F)n3nc(C(N)=O)cc3n2)cc1,/,-12.2%,-7.6%,/,-26.1%,-25.9
Cc1ccccc1-c1cc2nc(NCc3ccccc3)n(C)c(=O)c2s1,/,i,-22.7%,/,-4.0%,11.1
Cn1cc(CN2CCC(C(=O)NC(c3ccc(F)cc3)c3ccc4ccccc4n3)CC2)c2ccccc21 (centres undefined),/,?,?,/,-20.3%,-35.3
Cc1cccc(C)c1OCC(O)CNC(C)c1ccccc1 (centres undefined),-8.5%,-7.1%,-4.2%,12.6µM*,-22.5%,-36.3
Cc1cc2oc(C(=O)Nc3ccc(S(N)(=O)=O)cc3)c(C)c2cc1Cl,1.4%,i,-1.0%,-19.3%,-20.6%,-12.6
CC1CCCN(S(=O)(=O)c2ccc(C(=O)Nc3nnc(C4CC4)o3)cc2)C1 (centres undefined),?,?,-17.2%,-19.6%,-6.9%,?
CC(=O)N1CCc2c(sc(NC(=O)c3ccc([N+](=O)[O-])o3)c2C(N)=O)C1,/,1.78µM*,5.01µM*,/,-2.0%,-101.0*
CCOc1ccc(NS(=O)(=O)c2ccc3c(c2)N(C(C)=O)CCS3)cc1,/,/,/,?,-11.4%,-64.8*
Cc1nn(-c2ccccc2)c(N2CCCC2)c1/C=N/NC(=O)C1CC1,-16.3%,-11.6%,2.3%,?,-26.3%,-61.3*
SMILES,Giardia FBPA inh,Vaccinia mCherry,Vaccinia Venus,HCV inh,FMDV inh,HCMV inh
COC1=C(OC)C(=O)C(Sc2ccc3ccccc3c2)=CC1=O,/,-7.6%,-3.6%,?,0.0%,-81.1*
O=C(Cn1cc(C(=O)c2ccco2)c2ccccc21)Nc1ccccc1F,0.7%,-14.7%,-8.1%,-21.1%,-24.0%,-74.7*
CC(=O)c1c(C)[nH]c(C(=O)Nc2cccc(S(=O)(=O)N(C)c3ccccc3)c2)c1C,-5.9%,-11.0%,-17.2%,25.1µM*,-10.2%,-3.0
CN(C)C(=O)c1ccc(Nc2nccc3c2cc(-c2ccsc2)n3C)cc1,/,/,/,/,/,-15.3
CCN(CC)S(=O)(=O)c1ccc2oc(C(=O)Nc3ccc(Br)cc3F)c(C)c2c1,/,?,?,/,-27.5%,-3.5
CCN1C(=NCc2ccco2)N[C@@H](c2cccc(F)c2)C(C(=O)OC)=C1C,10.7%,-3.3%,-8.4%,7.4%,-13.8%,?
CCC(C)(C)n1nnnc1C(C(C)C)N(Cc1cccnc1)Cc1ccco1 (centres undefined),1.5%,-26.2%,4.3%,-21.4%,-23.9%,?
COC(=O)CCC(=O)OC1(C)C(=O)C2=CN(CCc3ccccn3)C(c3ccc(OC)cc3)=CC2=C(Br)C1=O (centres undefined),?,5.0%,10.8%,-5.9%[8.37 µM],19.1%,/
CCOc1ccc(S(=O)(=O)NCCC(=O)N(C)Cc2cccs2)cc1,/,-2.2%,-11.5%,-9.3%,17.8%,-17.8
CC(=O)Oc1ccc2ccccc2c1C(NC(=O)Cc1ccccc1)c1ccc(Cl)cc1 (centres undefined),-5.0%,28.2µM*,?,10µM*,?,-27.5
Nc1cc(=O)[nH]c(SCC(=O)Nc2ccccc2Sc2ccc(Cl)cc2)n1,?,-19.2%,-19.1%,?,?,-34.3
CC1CN(CC(O)COC(c2ccc(Cl)cc2)c2ccc(Cl)cc2)CC(C)O1 (centres undefined),-23.0%,-5.9%,-19.7%,10µM*,?,53.0
CCOC(=O)Nc1sc(C)nc1-c1ccccc1,-1.7%,-5.3%,-4.6%,-2.2%,0.0%,-6.9
CCC(C)(C)NC(=O)CSc1nc(Cc2ccccc2)nc2ccccc12,5.0%,-12.9%,-5.1%,-25.6%,-23.1%,-71.6*
O=C(Cn1c(=O)nc(-c2ccccc2)c2cc(Cl)ccc21)NCCc1ccc(Cl)cc1,/,-10.2%,-11.4%,/,?,-20.1
CC(C)(CNC(=O)c1sc2cc(F)ccc2c1Cl)N1CCOCC1,2.1%,-8.7%,-10.5%,11.2µM*,-5.0%,?
